From PubChem BioAssay (EPA / NIEHS) come the findings set out here.

Some compounds were tested as several samples or in several runs, with calls that do not always agree. The source made the active and inactive calls. The calls were made as follows: active = hit-call score of the fitted dose curve at least 0.9, where 1 is the maximum; inactive = score below 0.9.

Read-out in assay [1]: TIMP metallopeptidase inhibitor 1 (TIMP1), TIMP1 (gene 7076)
Description: BSK_hDFCGF_TIMP1: BioMAP Diversity Plus: hDFCGF Assay for TIMP metallopeptidase inhibitor 1 (TIMP1) Biomarker Activity (AID 2283062). To be noted: primary human foreskin fibroblasts; actives raise or lower the signal. The essentials:
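Bidirectional curve fitting against DMSO baseline yielded this endpoint, based on ELISA detection of TIMP-1 in primary human foreskin fibroblasts exposed to compound for 24 h.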

Read-out in assay [2]: Monokine induced gamma interferon (MIG), CXCL9 (gene 4283)
Description: BSK_hDFCGF_MIG: BioMAP Diversity Plus: hDFCGF Assay for Monokine induced gamma interferon (MIG) Biomarker Activity (AID 2283063). The settings on record: primary human foreskin fibroblasts; actives raise or lower the signal. The essentials:
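Endpoint derived by bidirectional fitting relative to DMSO; MIG quantified via ELISA in primary human foreskin fibroblasts harvested 24 h after dosing.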

Read-out in assay [3]: Matrix Metallopeptidase 1 (MMP1), MMP1 (gene 4312)
Put plainly: BSK_hDFCGF_MMP1: BioMAP Diversity Plus: hDFCGF Assay for Matrix Metallopeptidase 1 (MMP1) Biomarker Activity (AID 2283064). The settings on record: primary human foreskin fibroblasts; actives raise or lower the signal. The essentials: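 Primary human foreskin fibroblasts exposed to chemicals for 24 h; MMP1 measured by ELISA. Cytotoxicity tracked by SRB staining in parallel cultures; bidirectional fit relative to DMSO.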

Read-out in assay [4]: Vascular cell adhesion molecule 1 (VCAM1), VCAM1 (gene 7412)
Description: BSK_hDFCGF_VCAM1: BioMAP Diversity Plus: hDFCGF Assay for Vascular cell adhesion molecule 1 (VCAM1) Biomarker Activity (AID 2283065).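 As to AC50: VCAM-1 protein level quantified by ELISA after 24 h chemical exposure.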 To be noted: primary human foreskin fibroblasts; actives raise or lower the signal. The essentials:
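Measured after 24 h chemical treatment of primary human skin fibroblasts, VCAM-1 was detected by ELISA and concentration-response analysed in both directions versus DMSO vehicle.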

Read-out in assay [5]: Plasminogen activator inhibitor-1 (PAI1), SERPINE1 (gene 5054)
Put plainly: BSK_hDFCGF_PAI1: BioMAP Diversity Plus: hDFCGF Assay for Plasminogen activator inhibitor-1 (PAI1) Biomarker Activity (AID 2283066). The settings on record: primary human foreskin fibroblasts; actives raise or lower the signal. In a few lines: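 PAI-1 levels, determined by ELISA, served as the endpoint in human foreskin fibroblast cultures exposed to compound for 24 h, with DMSO as baseline.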

Read-out in assay [6]: Intercellular Adhesion Molecule 1 (ICAM1), ICAM1 (gene 3383)
Description: BSK_KF3CT_ICAM1: BioMAP Diversity Plus: KF3CT Assay for Intercellular Adhesion Molecule 1 (ICAM1) Biomarker Activity (AID 2283067). To be noted: primary human keratinocytes with fibroblasts; actives raise or lower the signal. In a few lines: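 Bidirectional curve fitting against a DMSO baseline was applied to ICAM-1 ELISA signal from primary human skin co-cultures harvested 24 h after treatment, with SRB staining of parallel wells for overt cytotoxicity.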

Read-out in assay [7]: Interferon-gamma inducible Protein 10 (IP10), CXCL10 (gene 3627)
Description: BSK_KF3CT_IP10: BioMAP Diversity Plus: KF3CT Assay for Interferon-gamma inducible Protein 10 (IP10) Biomarker Activity (AID 2283068). To be noted: primary human keratinocytes with fibroblasts; actives raise or lower the signal. The essentials: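 ELISA read-out of IP-10 after 24 h chemical dosing of human skin primary co-culture (keratinocytes, foreskin fibroblasts). Gain or loss of signal relative to DMSO, bidirectional curve fit.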

Assay [8] in a line: BSK_KF3CT_SRB: Viability Assessment in the BioMAP Diversity Plus: KF3CT Assay (AID 2283069).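 Also: total protein by sulforhodamine B staining as a cytotoxicity measure; read 24 h after compound addition; fitted for both signal gain and loss against DMSO baseline.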 The settings on record: primary human keratinocytes with fibroblasts. The essentials: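 Human keratinocyte and foreskin fibroblast co-culture exposed to chemical for 24 h. Total protein measured in parallel cultures by 0.1% sulforhodamine B staining after 10% TCA fixation, read at 560 nm; bidirectional fit relative to DMSO.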

Read-out in assay [9]: Interleukin-1 alpha (IL1a), IL1A (gene 3552)
Put plainly: BSK_KF3CT_IL1a: BioMAP Diversity Plus: KF3CT Assay for Interleukin-1 alpha (IL1a) Biomarker Activity (AID 2283070). The settings on record: primary human keratinocytes with fibroblasts; actives raise or lower the signal. In a few lines:
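Primary human keratinocyte plus foreskin fibroblast co-culture, dosed and measured at 24 h in 96-well plates. IL-1a level quantified by ELISA; bidirectional fit relative to DMSO.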

Read-out in assay [10]: TIMP metallopeptidase inhibitor 2 (TIMP2), TIMP2 (gene 7077)
Description: BSK_KF3CT_TIMP2: BioMAP Diversity Plus: KF3CT Assay for TIMP metallopeptidase inhibitor 2 (TIMP2) Biomarker Activity (AID 2283071). The settings on record: primary human keratinocytes with fibroblasts; actives raise or lower the signal. The essentials:
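Keratinocyte–fibroblast co-culture, 24 h exposure; TIMP-2 ELISA, DMSO-normalised bidirectional fit. Parallel SRB (0.1%, TCA-fixed, 560 nm) total-protein staining gauges cytotoxicity.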

Read-out in assay [11]: C-C motif chemokine 2 (Homo sapiens) (UniProt P13500)
Put plainly: BSK_KF3CT_MCP1: BioMAP Diversity Plus: KF3CT Assay for Monocyte Chemoattractant Protein 1 (MCP1/CCL2) Biomarker Activity (AID 2283073). The settings on record: primary human keratinocytes with fibroblasts; actives raise or lower the signal. In a few lines: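 Biomarker MCP-1 is measured by ELISA in primary human keratinocytes co-cultured with foreskin fibroblasts, 24 h after chemical treatment; DMSO serves as the negative control and activity baseline.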

Read-out in assay [12]: Matrix Metallopeptidase 9 (MMP9), MMP9 (gene 4318)
Put plainly: BSK_KF3CT_MMP9: BioMAP Diversity Plus: KF3CT Assay for Matrix Metallopeptidase 9 (MMP9) Biomarker Activity (AID 2283074).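 As to AC50: MMP9 protein level quantified by ELISA in the co-culture.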 The settings on record: primary human keratinocytes with fibroblasts; actives raise or lower the signal. In a few lines: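 Human keratinocyte and foreskin fibroblast co-culture exposed to chemicals for 24 h; MMP9 biomarker measured by ELISA, bidirectional fitting relative to DMSO; cytotoxicity tracked by SRB total protein staining in parallel cultures.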

Read-out in assay [13]: urokinase plasminogen activator (uPA), PLAU (gene 5328)
Description: BSK_KF3CT_uPA: BioMAP Diversity Plus: KF3CT Assay for urokinase plasminogen activator (uPA) Biomarker Activity (AID 2283075). To be noted: primary human keratinocytes with fibroblasts; actives raise or lower the signal. In a few lines:
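Primary human keratinocyte/foreskin fibroblast co-culture exposed to chemical; uPA measured by ELISA at 24 h. Bidirectional fit versus DMSO, with parallel SRB total-protein staining for cytotoxicity.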

Read-out in assay [14]: E-selectin (Homo sapiens) (UniProt P16581)
Put plainly: BSK_LPS_Eselectin: BioMAP Diversity Plus: LPS Assay for Eselectin Biomarker Activity (AID 2283077). The settings on record: primary human HUVEC with PBMC; actives raise or lower the signal. The essentials:
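Dose chemical onto LPS-driven HUVEC/PBMC co-culture; after 24 h, run ELISA for E-selectin; fit up- and down-going responses relative to DMSO control.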

Read-out in assay [15]: Interleukin-8 (IL8), CXCL8 (gene 3576)
Put plainly: BSK_LPS_IL8: BioMAP Diversity Plus: LPS Assay for Interleukin-8 (IL8) Biomarker Activity (AID 2283078). The settings on record: primary human HUVEC with PBMC; actives raise or lower the signal. The essentials: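 In this LPS system, chemical-treated human umbilical vein endothelium/PBMC co-cultures were harvested at 24 h for IL-8 ELISA.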

Assay [16] can be described thus: BSK_LPS_SRB: Viability Assessment in the BioMAP Diversity Plus: LPS Assay (AID 2283079).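 Also: total protein by sulforhodamine B absorbance as a cytotoxicity measure; measured one day after compound addition; fitted in both directions against DMSO so loss or gain of signal counts.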 To be noted: primary human HUVEC with PBMC. In a few lines: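 Cytotoxicity endpoint in human endothelial–PBMC co-culture: 24 h exposure, then SRB (0.1%) staining, 560 nm read.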
Read-out in assay [17]: Interleukin-1 alpha (IL1a), IL1A (gene 3552)
Put plainly: BSK_LPS_IL1a: BioMAP Diversity Plus: LPS Assay for Interleukin-1 alpha (IL1a) Biomarker Activity (AID 2283080). The settings on record: primary human HUVEC with PBMC; actives raise or lower the signal. The essentials: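 Primary human HUVEC and PBMC co-culture stimulated with LPS is dosed and harvested at 24 h. Both increases and decreases in ELISA-measured IL-1a are scored relative to DMSO.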

Read-out in assay [18]: Monocyte Chemoattractant Protein-1 (MCP1), CCL2 (gene 6347)
Description: BSK_LPS_MCP1: BioMAP Diversity Plus: LPS Assay for Monocyte Chemoattractant Protein-1 (MCP1) Biomarker Activity (AID 2283081).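 As to AC50: secreted MCP-1 protein quantified by ELISA in culture supernatant.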 The settings on record: primary human HUVEC with PBMC; actives raise or lower the signal. The essentials:
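Values derive from bidirectional fitting against DMSO of ELISA-measured MCP-1 in a human primary endothelial and mononuclear cell co-culture, 24 h after chemical addition under LPS activation.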

Read-out in a further assay: CD40, CD40 (gene 958)
Put plainly: BSK_LPS_CD40: BioMAP Diversity Plus: LPS Assay for CD40 Biomarker Activity (AID 2283076). The settings on record: primary human HUVEC with PBMC; actives raise or lower the signal. The essentials:
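Using a multiplexed primary human co-culture (umbilical vein endothelium plus PBMC), CD40 was read by ELISA 24 h after dosing, with cytotoxicity tracked by sulforhodamine B staining of parallel cultures and activity fitted bidirectionally versus DMSO.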

Chain of E-selectin (Homo sapiens) (P16581 whole entry, looked up): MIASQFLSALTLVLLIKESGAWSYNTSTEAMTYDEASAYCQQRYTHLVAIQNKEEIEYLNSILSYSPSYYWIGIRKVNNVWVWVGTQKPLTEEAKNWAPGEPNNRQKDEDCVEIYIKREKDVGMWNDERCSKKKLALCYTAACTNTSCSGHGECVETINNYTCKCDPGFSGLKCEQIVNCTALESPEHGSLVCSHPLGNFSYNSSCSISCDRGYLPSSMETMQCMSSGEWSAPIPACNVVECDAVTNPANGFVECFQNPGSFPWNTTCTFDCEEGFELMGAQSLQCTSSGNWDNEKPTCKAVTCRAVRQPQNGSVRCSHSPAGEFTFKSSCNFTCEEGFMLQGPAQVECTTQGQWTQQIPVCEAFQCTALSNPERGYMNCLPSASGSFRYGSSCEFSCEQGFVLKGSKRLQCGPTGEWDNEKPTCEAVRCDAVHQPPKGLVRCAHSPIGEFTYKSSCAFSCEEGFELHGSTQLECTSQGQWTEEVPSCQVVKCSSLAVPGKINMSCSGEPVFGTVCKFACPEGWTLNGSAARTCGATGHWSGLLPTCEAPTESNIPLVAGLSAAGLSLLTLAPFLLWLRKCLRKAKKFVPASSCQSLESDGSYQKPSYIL

On to `Cc1nn(C)c(Oc2ccccc2)c1C=NOCc1ccc(C(=O)OC(C)(C)C)cc1`, for which the result in assay [1], in assay [2], in assay [6], in assay [8], in [9] and in assay [10] was inactive. For the same molecule, the result in assay [13] and in [14] was inactive. For the same molecule, the half-maximal activity concentration (AC50) in assay [3] is 34.5 µM (active); in assay [4] it was 13.9 µM (active); in [5] it was 24.2 µM (active); in [7], 13 µM (active); in assay [11], 12.7 µM (active); in assay [12], 11.8 µM (active). The AC50 in assay [15] was 8.08 µM (active); in [16], 12.6 µM (active); in assay [17], 13.2 µM (active); in assay [18], 17.5 µM (active).

Consider `O=C(c1ccccc1)C1CCCCC1`, for which the result in assay [1], in assay [2], in assay [3], in assay [4], in assay [5] and in assay [6] was inactive. Moreover, the outcome in assay [7], in [8], in [9], in [10], in [11] and in [12] was inactive. In addition, the outcome in assay [13] is “inactive”; with CD40, CD40 (gene 958), “inactive”; in assay [14], “inactive”; in assay [15] it was “inactive”; in assay [16], “inactive”; in assay [17] it was “inactive”. Further, the result in assay [18] was inactive.

Take `CC1(C)C(C=C(Cl)Cl)C1C(=O)OCc1cccc(Oc2ccccc2)c1` (stereo not given): the outcome in assay [1], in assay [2], in [3], in assay [4], in assay [5] and in assay [6] was inactive. Moreover, the outcome in assay [7], in assay [8], in assay [9], in assay [10], in [11] and in [12] was inactive. The outcome in assay [13] was “inactive”; in the assay with CD40, CD40 (gene 958), “inactive”; in assay [14], “inactive”; in [17] it was “inactive”; in assay [18], “inactive”. Further, the values for the half-maximal activity concentration (AC50) in assay [15] and in [16] were 10 µM (active) and 6.14 µM (active), respectively.

Take `CCCN(CCC)C(=O)SCC`: the result in [1], in [2], in assay [3], in [5], in assay [6] and in [7] was inactive. Further, the outcome in [8], in assay [9], in assay [10], in [11], in assay [12] and in assay [13] was inactive. The outcome with CD40, CD40 (gene 958) was “inactive”; in assay [14], “inactive”; in [15], “inactive”; in assay [16] it was “inactive”; in assay [17], “inactive”; in assay [18], “inactive”. The AC50 in [7] is 36.1 µM (active).
